HT1080-NT tox: kills 2HG-producing HT-1080-NT fibrosarcoma cells; HT-1080-NT fibrosarcoma viability, CellTiter-Glo ATP luminescence, 48 h; Potency, µM (top dose mostly 46.1 µM), usual class: cytotoxic; actives 1.6% (n = 360,000); AID 686970;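 note: NT is the 2HG producing partner of a matched IDH1 knockdown line; nearly all actives have a fitted effect of over 55% in size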
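Viability of the 2HG-overproducing fibrosarcoma line after 48 hours of compound exposure at 37 degrees C was determined by luminescence with CellTiter-Glo, and concentration-effect curves were then fitted and categorized.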
MCF10A rerep: induces DNA re-replication in MCF 10a normal breast cells | actives 2.9% (n = 350,000) | AID 624296 | Potency, µM (highest dose often 46.1 µM), usual class: activators | MCF 10A DNA re-replication, Hoechst nuclear intensity, 48 h; note: nearly all actives have a fitted effect of over 50% in size
HT1080 IDH1KD tx: toxicity to HT-1080 IDH1 knockdown cells (counter line). HT-1080 IDH1 knockdown viability, ATP luminescence, 48 h. Potency, µM (series often up to 46.1 µM), actives largely listed as cytotoxic. actives 2% (n = 360,000)
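CellTiter-Glo luminescence after 48 h compound exposure at 37 degrees C of IDH1-knockdown HT-1080 cells in 5% FBS RPMI. %Activity scaled between DMSO wells and cell-free media wells, with curves fitted and assigned curve classes.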
SW480 rereplic: induces DNA re-replication in SW480 colon adenocarcinoma cells; SW480 DNA re-replication, Hoechst DNA content imaging, 48 h; Potency, µM (top dose mostly 46.1 µM), usual class: activators; actives 1.8% (n = 340,000); AID 624297; note: nearly all actives have a fitted effect of over 55% in size
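Treated cells incubate 48 hr (37 C, 5% CO2), are stained 40 min with Hoechst, and nuclear fluorescence is enumerated; a rise in nuclei with high DNA signal marks re-replication.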
KB-3-1 cytotox: kills parental KB-3-1 adenocarcinoma cells | KB-3-1 viability, CellTiter-Glo ATP luminescence, 72 h | actives 1.4% (n = 400,000) | Potency, µM (top dose mostly 46.1 µM), usual class: cytotoxic; note: nearly all actives have a fitted effect of over 60% in size
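Screening of KB-3-1 cells (DMEM, 10% FBS, phenol-red free) ran from lowest to highest compound concentration; after 72 h at 37 °C viability was read luminescently and curves fitted.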
KB-V1 MDR tox: KB-V1 MDR subline cytotoxicity. actives 3.4% (n = 400,000). AID 1347076. KB-V1 MDR cells viability, CellTiter-Glo, 72 h. Potency, µM (highest dose often 46.1 µM), hits mostly cytotoxic; note: nearly all actives have a fitted effect of over 60% in size
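KB-V1 MDR subline cells in DMEM (phenol-red free, 10% FBS) exposed to compounds in qHTS concentration series for 72 h at 37 degrees C. Viability read by CellTiter-Glo luminescence; concentration-effect curves fitted after normalization and correction.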
Large screens that a line does not name were inactive; ! = not active in a repeat. Only some compounds are listed: those with a hit (about 8% of all), similar ones and a draw of the others. Calls come from the whole dose curve; as a rule, active = well fitted curve in the direction sought with a large enough effect; inconclusive = small, poorly fitted or top-dose-only effect, or another doubt; inactive = no such curve, though single readings can be large; an effect the other way counts as inactive or inconclusive.

O=c1c2ccccc2cnn1-c1nc2ccccc2[nH]1	HT1080-NT tox 3.7µM, HT1080 IDH1KD tx 3.7µM, KB-3-1 cytotox inconclusive, KB-V1 MDR tox inconclusive
COc1ccccc1NC(=O)C(=O)NCCC1CCCCN1S(=O)(=O)c1ccc(F)cc1 (centres undefined)	none
CCC(CC)c1nn2c(=O)cc(COc3ccc(NC(=O)c4ccccc4C)cc3)nc2s1	none (no result: HT1080-NT tox, MCF10A rerep, HT1080 IDH1KD tx, SW480 rereplic)
COc1cc(/C=C/C(=O)c2ccc(Cl)s2)cc(OC)c1O	HT1080-NT tox inconclusive, MCF10A rerep inconclusive, HT1080 IDH1KD tx 11.2µM, SW480 rereplic inconclusive, KB-V1 MDR tox inconclusive
CN(c1ccccc1)S(=O)(=O)c1ccc(NC(=O)c2cc(=O)c3ccccc3o2)cc1	none (no result: HT1080-NT tox, MCF10A rerep, HT1080 IDH1KD tx, SW480 rereplic)
CCOC(=O)C1CCCN(S(=O)(=O)c2ccc3[nH]c(=O)ccc3c2)C1 (centres undefined)	none (no result: HT1080-NT tox, MCF10A rerep, HT1080 IDH1KD tx, SW480 rereplic)
N#CC1=C(N)Oc2c(ccc3ccccc23)C1c1cccs1 (centres undefined)	HT1080-NT tox 2µM, MCF10A rerep inconclusive, HT1080 IDH1KD tx 1.3µM, SW480 rereplic 0.56µM, KB-3-1 cytotox 0.89µM, KB-V1 MDR tox 5µM
Cc1nn2cc(-c3ccc(-c4ccccc4)cc3)nc2s1	KB-V1 MDR tox inconclusive
Cc1ccc(S(=O)(=O)Nc2ccc(Nc3nccn4c(-c5ccc6ccccc6c5)cnc34)cc2)cc1	KB-V1 MDR tox 12µM (no result: MCF10A rerep, SW480 rereplic)
Fc1ccc(Nc2ncnc3onc(-c4ccc(Cl)cc4)c23)cc1Cl	none (no result: HT1080-NT tox, MCF10A rerep, HT1080 IDH1KD tx, SW480 rereplic)
CCC(C)n1c(SCc2ccccc2)nc2ccsc2c1=O (centres undefined)	MCF10A rerep inconclusive, KB-3-1 cytotox inconclusive, KB-V1 MDR tox 10µM
O=C(OCc1ccccc1)/C(=C/c1cccc2ccccc12)NC(=O)c1ccccc1	none
COc1ccc(CNC(=O)c2ccc(CSc3nc4ccncc4n3Cc3ccccc3F)cc2)cc1	none (no result: HT1080-NT tox, MCF10A rerep, HT1080 IDH1KD tx, SW480 rereplic)
COc1ccc(Oc2ccc(/C=C/C(=O)c3cccc(OC)c3)cc2[N+](=O)[O-])cc1	HT1080-NT tox inconclusive, MCF10A rerep 6.51µM, HT1080 IDH1KD tx inconclusive, SW480 rereplic inconclusive, KB-3-1 cytotox inconclusive, KB-V1 MDR tox inconclusive
Cc1cccc(NC(=O)CSc2ncnc3nc[nH]c23)c1C	MCF10A rerep 23µM, SW480 rereplic inconclusive
CCN(CC)c1ccc(/C=N/NC(=O)C(O)(c2ccccc2)c2ccccc2)o1	MCF10A rerep 7.3µM, SW480 rereplic inconclusive (no result: HT1080-NT tox, HT1080 IDH1KD tx, KB-3-1 cytotox, KB-V1 MDR tox)
CC1(C)CC(=O)C2=C(C1)Oc1nc3ccccc3cc1C2C(C#N)C#N (centres undefined)	HT1080-NT tox 18µM, MCF10A rerep 9.2µM, HT1080 IDH1KD tx 23µM, SW480 rereplic inconclusive, KB-3-1 cytotox 21µM, KB-V1 MDR tox inconclusive
Cc1nn(-c2ccccc2)c(C)c1/C=N/NC(=O)c1cc(C23CC4CC(CC(C4)C2)C3)[nH]n1	HT1080-NT tox inconclusive, MCF10A rerep 2.6µM, HT1080 IDH1KD tx inconclusive, KB-3-1 cytotox inconclusive, KB-V1 MDR tox inconclusive
Cc1cc(C(=O)N/N=C/c2c(C)nn(-c3ccccc3)c2C)n[nH]1	none
COc1ccc(-c2sc3ccccc3c2/C=C/c2ccc(OC)c(OC)c2)cc1	MCF10A rerep inconclusive
CCOc1ccccc1C1Nc2ccccc2-c2nnc(SCc3ccccc3)nc2O1 (centres undefined)	none (no result: HT1080-NT tox, MCF10A rerep, HT1080 IDH1KD tx, SW480 rereplic)
C=CCn1c(C)cc(C(=O)CN2NS(=O)(=O)c3ccccc3C2=O)c1C	HT1080-NT tox 16.4µM, MCF10A rerep inconclusive, HT1080 IDH1KD tx 18.4µM, SW480 rereplic inconclusive, KB-3-1 cytotox inconclusive, KB-V1 MDR tox inconclusive
COC(=O)/C=C1/SC(=Nc2ccc(C)cc2C)NC1=O	MCF10A rerep inconclusive
Cc1ccc(C)c(-n2c(-c3ccc(Br)cc3)csc2=NC(=O)c2ccccc2F)c1	KB-3-1 cytotox 11.6µM, KB-V1 MDR tox inconclusive
Cc1nnc(SCc2nc(-c3ccc(Cl)cc3)no2)n1-c1ccc(F)cc1	KB-3-1 cytotox inconclusive (no result: HT1080-NT tox, MCF10A rerep, HT1080 IDH1KD tx, SW480 rereplic)
Cc1nn(-c2ccccc2)c2c1/C(=N/O)CC(C)(C)C2	KB-V1 MDR tox 16µM
CCOC(=O)c1c(C)[nH]c(C)c1S(=O)(=O)N1CCCC(C(=O)N2CCN(c3ccc(Cl)cc3)CC2)C1 (centres undefined)	none (no result: HT1080-NT tox, MCF10A rerep, HT1080 IDH1KD tx, SW480 rereplic)
COc1cc(NC(=O)CSc2nc3nc(C)c(Cc4ccccc4)c(C)n3n2)cc(OC)c1OC	none (no result: HT1080-NT tox, MCF10A rerep, HT1080 IDH1KD tx, SW480 rereplic)

Screening data from PubChem BioAssay.
